Reference: PubChem BioAssay AID1159580 (chemical genetic matrix, 2015)
Among all 5,500 compounds or so, about 2,000 (36%) were called active. About 18% were inconclusive and are not listed. No stated cut-off is given here; in the data, active means normalized growth mostly below about 0.91 (no sharp cut-off); inconclusive means no clear call, values can overlap the other calls; inactive means mostly above about 0.92. The list shows a part of the results.

Test: chemical genetic growth profiling, strain panel (AID 1159580);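 further: tested at 20 µM; growth read once vehicle control cultures reached saturation at 30 °C; 1 = growth at the plate median or of vehicle wells; lower values mean less growth of the strain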
Conditions: S. cerevisiae deletion strains, growth OD

Measured: normalized growth

Cc1c(C(=O)N2CCCCC2)cc(-c2ccccc2)n1-c1ccccc1
active: locus YHR030C, strain SLT2, hits give low values 0.676 | locus YLR113W, strain HOG1, hits give low values 0.787 | locus YPL256C, strain CLN2, hits give low values 0.8
inactive: locus YAR019C, strain CDC15, hits give low values 0.964 | locus YBL105C, strain PKC1, hits give low values 0.975 | locus YBR135W, strain CKS1, hits give low values 0.969 | locus YBR136W, strain MEC1, hits give low values 0.969 | locus YBR160W, strain CDC28, hits give low values 0.959 | locus YDL017W, strain CDC7, hits give low values 0.973 | locus YDL028C, strain MPS1, hits give low values 0.946 | locus YDL101C, strain DUN1, hits give low values 0.969 | locus YDL108W, strain KIN28, hits give low values 0.968 | locus YDL132W, strain cdc53, hits give low values 0.973 | locus YDL214C, strain PRR2, hits give low values 0.908 | locus YDR052C, strain DBF4, hits give low values 0.983 | locus YDR054C, strain cdc34, hits give low values 0.968 | locus YDR226W, strain ADK1, hits give low values 0.962 | locus YDR477W, strain SNF1, hits give low values 0.908 | locus YER123W, strain YCK3, hits give low values 0.896 | locus YER133W, strain GLC7, hits give low values 0.924 | locus YFL009W, strain cdc4, hits give low values 0.952 | locus YFL029C, strain CAK1, hits give low values 0.967 | locus YFR003C, strain YPI1, hits give low values 0.976 | locus YFR019W, strain FAB1, hits give low values 0.944 | locus YFR028C, strain CDC14, hits give low values 0.968 | locus YGR040W, strain KSS1, hits give low values 0.897 | locus YGR052W, strain FMP48, hits give low values 0.947 | locus YGR092W, strain DBF2, hits give low values 0.855 | locus YHR079C, strain IRE1, hits give low values 0.822 | locus YHR082C, strain KSP1, hits give low values 0.901 | locus YHR205W, strain SCH9, hits give low values 0.828 | locus YIL147C, strain SLN1, hits give low values 0.951 | locus YJL095W, strain BCK1, hits give low values 0.837 | locus YJL128C, strain PBS2, hits give low values 0.922 | locus YJL157C, strain FAR1, hits give low values 0.933 | locus YJR016C, strain ILV3, hits give low values 0.975 | locus YJR066W, strain TOR1 (second series), hits give low values 0.912 | locus YJR066W, strain TOR1, hits give low values 0.843 | locus YKL048C, strain ELM1, hits give low values 0.928 | locus YKL067W, strain YNK1, hits give low values 0.916 | locus YKL101W, strain HSL1, hits give low values 0.884 | locus YKL193C, strain SDS22, hits give low values 0.969 | locus YKL203C, strain TOR2, hits give low values 0.981 | locus YLR133W, strain CKI1, hits give low values 0.921 | locus YLR403W, strain SFP1, hits give low values 0.905 | locus YML070W, strain DAK1, hits give low values 0.898 | locus YMR001C, strain CDC5, hits give low values 0.944 | locus YMR205C, strain PFK2 (second series), hits give low values 0.934 | locus YMR277W, strain FCP1, hits give low values 0.943 | locus YNL006W, strain LST8, hits give low values 0.965 | locus YNL020C, strain ARK1, hits give low values 0.921 | locus YNL161W, strain CBK1, hits give low values 0.972 | locus YNL183C, strain NPR1, hits give low values 0.942 | locus YNL207W, strain RIO2, hits give low values 0.974 | locus YNL222W, strain SSU72, hits give low values 0.949 | locus YNL307C, strain MCK1 (second series), hits give low values 0.881 | locus YOL078W, strain AVO1, hits give low values 0.974 | locus YOL136C, strain PFK27, hits give low values 0.88 | locus YOR061W, strain CKA2, hits give low values 0.918 | locus YOR119C, strain RIO1, hits give low values 0.932 | locus YOR231W, strain MKK1, hits give low values 0.823 | locus YOR329C, strain SCD5, hits give low values 0.977 | locus YPL031C, strain PHO85, hits give low values 0.891 | locus YPL153C, strain RAD53, hits give low values 0.91 | locus YPL204W, strain HRR25, hits give low values 0.899 | locus YPL209C, strain IPL1, hits give low values 0.974 | locus YPR025C, strain CCL1, hits give low values 0.981 | locus YPR106W, strain ISR1, hits give low values 0.958 | locus YPR111W, strain DBF20, hits give low values 0.94 | strain NNK1, hits give low values 0.962 | strain TSCII, hits give low values 0.96
